# Source: PubChem BioAssay (National Center for Advancing Translational Sciences (NCATS))
# Hits are enriched below; roughly 6.5% of the tested compounds scored in any of these assays.
# LASV entry inh – inhibitors of Lassa virus binding or cell entry; AID 540256; Lassa virus pseudotype entry inhibition, cell reporter; 300,000 tested, 1.2% active; Potency, µM (series often up to 37.9 µM), for the others: at the top dose activity change, negative = inhibition, actives largely listed as inhibitors; calls by dose curve; tested in HEK293 cells; further: potency means the concentration at half of the fitted maximal effect; nearly all actives have a fitted effect of over 50% in size
# FMDV antiviral – foot and mouth disease virus antiviral activity. FMDV antiviral cell-based qHTS. Potency, µM (series often up to 57.9 µM), for the others: at the highest dose activity change, negative = inhibition, hits mostly inhibitors. 410,000 tested, 1.2% active; calls by dose curve; tested in HEK293T cells; further: read-out not given here; potency means the concentration at half of the fitted maximal effect; nearly all actives have a fitted effect of over 45% in size
# HCMV antiviral – blocks human cytomegalovirus replication | HFF cells, HCMV-luciferase reporter, 72 h; active compounds read low | activity change, negative = inhibition, % at 57.5 µM | 410,000 tested, 4.5% active | AID 1259415; in the data active means activity change below about -60%; inconclusive means no clear call, values can overlap the other calls; inactive means above about -39%
#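 After 16 h attachment at 37C, HFF cells received test compound and HCMV-luciferase (1 PFU/cell); reporter luminescence read 72 h later, data normalized against buffer-only and known inhibitor Salinomycin.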
# Vaccinia Venus – vaccinia inhibition (Venus reporter) | Potency, µM (highest dose often 36.5 µM), without a hit: at the top dose activity change, negative = inhibition, hits mostly inhibitors | AID 720580 | 330,000 tested, 0.46% active | Vaccinia virus Venus reporter expression, fluorescence; calls by dose curve; tested in A549 cells; further: potency means the concentration at half of the fitted maximal effect; nearly all actives have a fitted effect of over 30% in size
# MARV entry inh – inhibitors of Marburg virus binding or cell entry; Potency, µM (doses to about 37.8 µM), for the others: top-dose activity change, negative = inhibition, most hits filed as inhibitors; Marburg virus pseudotyped entry inhibition, cell reporter; 300,000 tested, 1.8% active; calls by dose curve; tested in HEK293 cells; further: potency means the concentration at half of the fitted maximal effect
# VACV mCherry inh – vaccinia inhibition (mCherry reporter). Vaccinia virus mCherry reporter infection, fluorescence. 310,000 tested, 0.63% active. Potency, µM (titrated, usually from 36.5 µM), inactives show at the top dose activity change, negative = inhibition, actives largely listed as inhibitors. AID 720579; calls by dose curve; tested in A549 cells; further: potency means the concentration at half of the fitted maximal effect; nearly all actives have a fitted effect of over 35% in size
# Active calls of the source: *; i = inactive; ? = inconclusive; · = not tested or not shown; + = active, no number; ! = not active in a repeat; [ ] = another dose, or the depositor's remark. On the % scale 0 is the no-effect control and ±100 the full control effect.
SMILES,LASV entry inh,FMDV antiviral,HCMV antiviral,Vaccinia Venus,MARV entry inh,VACV mCherry inh
O=C(Nc1ccc(N2CCCCCC2)cc1)c1ccccc1Cl,-25.3%[46.1 µM],0.0%,57.6,-9.6%,?,?
Cc1cnc(C)c(-c2ccc(O)c(CN3CCN(C=O)CC3)c2)n1,·,-11.4%,·,-4.7%,·,-9.7%
CCn1cc(S(=O)(=O)c2cccc(C)c2)c(=O)c2cc(F)c(N3CCCC(C)C3)cc21 (stereo unspecified),5.8%[46.1 µM],8.0%,49.2,-9.2%,·,-10.6%
CCN(CC)Cc1c(NC(=O)c2ccc(OC)cc2)sc2c1CCCC2,?,28.8%,-89.6*,-8.8%,·,-8.3%
COc1ccc(-n2c(C)nc3c(cnn3-c3ccc(Cl)cc3)c2=O)cc1,-8.0%,?,-76.8*,?,?,?
CN(C)c1ccc(C=Nc2ccccc2C(N)=O)cc1,?,-36.9%,44.4,·,14.6µM*,·
CCOc1ccccc1C1NC(=O)NC(C)=C1C(=O)OC1CCCCC1 (stereo unspecified),?,·,-19.6,-25.8%,-28.4%,-22.2%
Cc1ccc(-c2nnc(NCc3nc4ccccc4[nH]3)c3ccccc23)cc1S(=O)(=O)N(C)C,17.8µM*,?,-31.8,-20.4%,?,-13.2%
Cc1cc(C(=O)Nc2cnn(C(C)(C)C(=O)NCc3ccco3)c2)c(C)o1,·,·,-4.5,·,·,·
C=CCn1c(CCC(O)COCCCCC)n[nH]c1=S (stereo unspecified),6.3%,-10.8%,-96.6*,-11.5%,16.1%,-20.2%
O=C(Cc1ccccc1)NC1CCN(Cc2ccccc2)CC1,-2.7%,-10.6%,-62.4*,-8.9%,-9.2%[46.1 µM],-8.7%
O=c1c(-c2ccc(Cl)cc2)nc2cnc(N3CCOCC3)nc2n1-c1ccccc1,·,-2.5%,·,·,·,·
COC(=O)c1c(C)oc2ccc(N(C(=O)c3ccncc3)S(=O)(=O)c3ccc(OC)cc3)cc12,-27.2%[46.1 µM],-22.3%,-95.2*,-27.4%[7.34 µM],?,-29.5%[7.34 µM]
CC(=O)NC(CC(C)C)C(=O)NC(Cc1ccccc1)C(N)=O (stereo unspecified),0.8%,31.6%,·,·,?,·
CC(=O)N1CCC(N(C(=O)Nc2ccc(C)c(F)c2)C(C)C)CC1,9.3%[46.1 µM],34.4%,41.1,-5.8%,-6.9%[46.1 µM],-1.3%
Cc1nnc(NC(=O)CSc2ccccc2N)s1,·,30.6%,110.0,·,·,·
COc1ccc(-c2c(C(C)=O)c(C)nc3sc4c(=N)n(N)cnc4c23)cc1,?,-4.1%,?,12.6µM*,-15.5%,7.08µM*
Cc1ccc(/C=N/NC(=O)Cc2ccc(Cl)cc2)c(O)c1,?,31.6%,-29.7,?,?,22.4µM*
O=C(Nc1ccc(N2CCCCC2)cc1)c1ccccn1,0.517µM*,2.82µM*,·,-4.5%,0.461µM*,-17.2%
Cc1ccccc1Nc1c(-c2cccnc2)nc2cccc(C)n12,-2.3%[46.1 µM],?,-61.6*!,-28.1%,-33.0%[46.1 µM],-24.9%
O=C1C2CC=CCC2C(=O)N1Cc1ccccc1Cl (stereo unspecified),3.9%,-17.8%,-39.9,-8.8%,0.0%,i
CCN1CCN(C(=O)c2ccc(Cl)c(S(=O)(=O)N3CCOCC3)c2)CC1,3.7%,·,28.9,-5.2%,1.2%,i
CN1[C@@H]2CC[C@H]1CC(O[C@@H](c1ccccc1)c1ccc(Cl)cc1)C2 (stereo partly specified),·,-21.2%,·,·,3.16µM*,·
CC1C=CCC2C(=O)N(c3cccc(C(=O)NCCc4ccccc4)c3)C(=O)C12 (stereo unspecified),·,-12.1%,-61.0*,·,·,·
CCc1ccc(C2Sc3ccccc3NC3=C2C(=O)c2ccccc23)cc1 (stereo unspecified),?,54.4%,-84.5*,-11.1%,?,-13.1%
SMILES,LASV entry inh,FMDV antiviral,HCMV antiviral,Vaccinia Venus,MARV entry inh,VACV mCherry inh
COc1ccccc1N(CC(=O)NCCSCc1ccccc1)S(=O)(=O)c1ccccc1,·,?,-73.2*,?,·,-6.3%
COc1ccc(-c2nnc3ccc(SC(C)C)nn23)cc1OC,·,·,·,-29.8%,·,?
O=C(N/N=C\c1cc(Cl)ccc1O)c1ccc(S(=O)(=O)N2CCCCC2)cc1,?,-21.8%,-103.0*,?,?,12.6µM*
O=c1c(-c2ccccc2)coc2c(CN3CCCCC3)c(O)ccc12,·,-14.7%,-24.9,·,·,·
CC(C)(C)c1cc(C(=O)N/N=C/c2ccccc2O)n(-c2ccccc2)n1,?,-20.1%,-97.4*,?,?,?
CC(C)(C)NCC(O)COc1ccccc1C1CCCC1 (stereo unspecified),·,-21.6%,-78.4*,?,·,-17.7%
COc1ccc(NC(=O)c2ccc(S(=O)(=O)N(C)c3ccccc3)cc2)cc1S(=O)(=O)N1CCOCC1,·,15.8µM*,?,?,·,?
CCC[C@H]1[C@@H](NC(=O)Nc2ccccc2)CC[C@@]23CCCN2C(=O)CCC[C@@H]13,·,·,7.1,·,·,·
COc1ccc(CCn2c(C)cc3c(c2=O)[C@H](c2ccc4c(c2)OCO4)C(C#N)=C(N)O3)cc1OC,·,·,·,·,-28.1%,·
Cc1cnc(C)c(-c2cccc3c2OC(CNC(=O)c2cc(C)on2)C3)n1 (stereo unspecified),·,15.4%,·,2.0%,·,-16.0%
Ic1ccc(/C=C2\C=Cc3ccccc32)cc1,·,·,·,-8.0%,·,-16.8%
CCOC(=O)CSC1=C(C#N)[C@H](c2ccc(C)cc2)[C@H](C(=O)OC)C(=O)N1,·,·,·,·,-15.2%[46.1 µM],·
O=C(CNC(=O)C1CCCCC1)OCC(=O)c1ccc([N+](=O)[O-])cc1,·,·,·,-13.4%,·,-15.7%
Cc1ccc(C(=O)N/N=C\c2ccc[nH]2)cc1[N+](=O)[O-],8.91µM*,10.3%,-6.7,-17.7%,4.47µM*,-28.9%
O=C(N[C@H]1CC[C@@]23CCCN2C(=O)CCC[C@H]3[C@H]1Cc1ccccc1)C1CCC1,·,·,12.0,·,·,·
Cc1cc(C)n(CCNC(=O)c2cc(COc3ccc4ncccc4c3)on2)n1,·,12.6µM*,0.0,·,·,·
CCOC(=O)N1CCN(c2ncc3c(n2)CC(c2ccc(Cl)cc2)CC3=O)CC1 (stereo unspecified),?,?,-103.5*,-12.2%,-5.9%[46.1 µM],-15.2%
CCc1c(-c2ccccc2)ncn1Cc1cccc(-c2ccccc2)c1,·,?,-67.9*,-23.2%,·,?
